The whole screen tested about 140,000 compounds, of which about 320 (0.23%) were called active. The full list was thinned out, with actives kept by preference. A number with no mark means an inactive call. No stated cut-off is given here; in the data, active means z-score mostly below about -2.9 (no sharp cut-off); inactive means mostly above about -1.9.
Tested on: CapD gamma-glutamyltranspeptidase (Bacillus anthracis Ames Ancestor)
Experiment: inhibition of CapD gamma-glutamyltranspeptidase – biochemical, fluorescence intensity, primary screen (AID 492967)
Settings: purified CapD enzyme, fluorescence intensity read-out; hits give low values

Row | Compound | z-score
1 | CC1=NN(c2ccccc2)C(=O)CC1 | 0.205
2 | O=C(O)CC(CC(=O)Oc1ccccc1N1CCCC1)c1ccccc1 (centres undefined) | -0.435
3 | CCN(c1ccccc1)S(=O)(=O)c1cc2c(cc1C)n(C)c(=O)c(=O)n2C | 4.49
4 | O=C(COC(=O)c1ccccc1)Nc1ncc(Cl)cc1Cl | 0.31
5 | NC(=O)CCc1cn(-c2ccccc2)nc1-c1ccccc1 | -0.045
6 | Cc1ccccc1Cn1c(CCNC(=O)C(C)(C)C)nc2ccccc21 | -0.49
7 | CCOC(=O)c1ccc(N2N=C(C(F)(F)F)/C(=C/c3cc(Cl)c(O)c(OC)c3)C2=O)cc1 | -0.22
8 | COc1ccc(C2Nc3ccccc3C(=O)N2c2ccccc2)cc1CSc1nc2ccccc2s1 (centres undefined) | 34.5
9 | CN(CC(=O)O)S(=O)(=O)c1ccc2oc3ccccc3c2c1 | 0.355
10 | CC(C)Oc1ccccc1C(N)=O | -0.285
11 | CC(C)Oc1ccccc1Oc1ccc([N+](=O)[O-])cn1 | -0.145
12 | O=C1NC(=S)N/C1=C/c1cc(I)cc(I)c1O | -0.725
13 | CCC(C)c1ccc(N2C(=O)C=CC2=O)cc1 (centres undefined) | -0.045
14 | COc1ccc([N+](=O)[O-])cc1/C=C1\C(=O)NC(=O)N(c2ccc(Cl)cc2)C1=O | -0.64
15 | Cc1ccc2c(c1)-c1onc(C(=O)NC3CCCCC3)c1CO2 | 3.98
16 | O=C(/C=C/c1cn(-c2ccccc2)nc1-c1ccc(F)cc1)NCc1cccnc1 | 2.33
17 | CCOc1ccc(/C=C2/SC(=S)N(CC(=O)O)C2=O)cc1 | -0.21
18 | CC(=O)Nc1ccc2c(c1)OCCOCCOCCO2 | -0.015
19 | COc1cc2c(C(=O)NCCC(C)C)cn(C)c(=O)c2cc1OC | 0.63
20 | CC1CCN(CC(=O)N2c3ccccc3C(C)(c3ccccc3)CC2(C)C)CC1 (centres undefined) | 0.18
21 | COC(=O)Nc1c(C)n(C)n(-c2ccccc2)c1=O | 0.115
22 | CCOc1cccc2cc(C(=O)Nc3ccc(Oc4ccccc4)cc3)c(=O)oc12 | 1.48
23 | CC1=C(C(=O)OCCc2ccccc2)C(c2ccccc2C(F)(F)F)NC(=O)N1C (centres undefined) | -0.495
24 | FC(F)(F)C1=CC=NCCN1 | -4.38 (active)

Row | Compound | z-score
25 | O=C(CN1C(=O)CC(c2ccccc2)Sc2ccccc21)NCc1ccccc1 (centres undefined) | -0.28
26 | O=C(Cn1c2ccccc2c(=O)c2cc(Cl)ccc21)Nc1ccc(OCc2ccccc2)cc1 | 0.395
27 | O=C(Oc1ccc(C=Nc2cccc(Br)c2)cc1)c1ccccn1 | -0.36
28 | O=C(CC(NCc1ccco1)C(=O)O)Nc1cccc(C(F)(F)F)c1 (centres undefined) | -0.155
29 | C=CCOC(=O)c1cc(-c2ccc(/C=C3/NC(=S)NC3=O)o2)ccc1Cl | 0.96
30 | CCN1CCN(CCNC(=O)c2ccc(NC(=O)C3=CSCCO3)cc2)CC1 | -0.9
31 | CC(C)CCOc1ccc(C(=O)C(C)C)cc1 | 0.445
32 | Cc1ccc(NC(=O)c2ccccc2N)cc1C | 29
33 | CC1(C)CC2(CCCN(CC#N)C2)CCS1 (centres undefined) | 0.425
34 | CC(C)C(O)(C(=O)OC[C@@H]1CC[N+]2([O-])CCC[C@@H]12)C(C)O (some centres undefined) | 0.78
35 | COc1ccc2nc(SCC(=O)Nc3cc(NC(=O)CSc4nc5ccc(OC)cc5[nH]4)cc(C(=O)O)c3)[nH]c2c1 | -1.48
36 | O=C1CCCC2=C1C(c1ccc(Cl)cc1)c1c(ccc3ccccc13)N2 (centres undefined) | 0.255
37 | COc1cc2c(cc1OC)C(c1ccc(Cl)cc1)NC(=O)C2 (centres undefined) | -0.115
38 | CCCCCNC(=O)c1ccc2c(c1)[nH]c(=S)n1c3ccccc3nc21 | -0.3
39 | O=C(c1ccc(Cn2c(=S)[nH]c3ccc(Br)cc3c2=O)cc1)N1CCN(C(=O)c2ccco2)CC1 | 0.025
40 | Cc1ccccc1C(=O)N1CCc2c([nH]c3ccccc23)C1 | 0.37
41 | CCO/C=C1\SC(=S)N(Cc2ccccc2)C1=O | -0.945
42 | COc1cc(/C=C2/N=C(c3ccc(Cl)c([N+](=O)[O-])c3)OC2=O)cc(OC)c1OC | 0.85
43 | CC1(C)CC(=O)C(=Cc2c[nH]c3ccccc23)C(=O)C1 | -4.71 (active)
44 | CCO/C=C1\C(=O)N(c2ccc(C)cc2C)C(=O)c2cc(OC)ccc21 | 0.06
45 | Cc1ccc(-c2n[nH]c3c2C(c2ccccc2F)N(c2ccc(F)cc2)C3=O)cc1 (centres undefined) | -0.525
46 | C=CCN(C(=O)c1ccc(N2CC3CC(C2)c2cccc(=O)n2C3)c(NC(=O)c2ccc(OC)cc2)c1)c1ccccc1 (centres undefined) | -0.49
47 | O=C(O)CCCN1C(=O)/C(=C2\SC(=S)N(CCCC(=O)O)C2=O)SC1=S | 1.03
48 | N#Cc1c(-c2ccccc2)cc(-c2ccccc2)c(C#N)c1N | 21

Row | Compound | z-score
49 | CCCC(C(=O)O)N1C(=O)/C(=C/c2ccc(O)c(OCC)c2)SC1=S (centres undefined) | -7.48 (active)
50 | CCOc1ncccc1C(=O)Nc1cccc(C(F)(F)F)c1 | -0.145
51 | Cc1c(Cl)cccc1NC(=O)c1ccc(-n2cccn2)c([N+](=O)[O-])c1 | 2.56
52 | CCOC(=O)CC(=O)CSc1nc2c(sc(=S)n2CCc2ccccc2)c(=O)n1Cc1ccco1 | 0.52
53 | CN1C(=O)C(=Cc2cn(CC(=O)NCc3ccco3)c3ccccc23)C(=O)N(C)C1=O | -0.57
54 | O=C(C1CCN(S(=O)(=O)c2ccc3[nH]c4c(c3c2)CCCCC4)CC1)N1CCCC1 | -0.165
55 | COc1ccc(CCNC(=O)c2cn(C)c(=O)c3cc(OC)c(OC)cc23)cc1OC | 1.5
56 | CCOC(=O)C1=C(C)NC(C)=C(C(=O)OCC)C1c1cn(-c2ccccc2)nc1-c1ccc(F)cc1 | 3.54
57 | CCC(=O)NCCc1nc2ccccc2n1CC | -0.29
58 | Cc1cc(=O)oc2c3c(ccc12)OCN(c1ccccc1Cl)C3 | 21.1
59 | Cc1ccc2cc(C)c(C)cc2c1 | -0.345
60 | Oc1c(Br)cc(Br)cc1C=Nc1ccc(Oc2ccc(Cl)cc2)cc1 | -1.07
61 | CC(C)(C)c1ccc(OCCCn2c(=O)sc3ccccc32)cc1 | 0.35
62 | N#CC(=C1C(=O)c2ccccc2C1=O)c1nc2ccccc2[nH]1 | -4.36 (active)
63 | O=C(COc1ncn(-c2ccccc2)n1)N/N=C/c1cc(OCc2ccccc2)cc(OCc2ccccc2)c1 | -1.07
64 | Fc1ccccc1-c1nc(N2CCC3(CC2)OCCO3)c2ccccc2n1 | -0.275
65 | C=CCn1c(=S)sc2c(SCC(=O)N3CCc4ccccc43)ncnc21 | 1.31
66 | O=C(O)c1ccccc1-c1ccccc1C(=O)Nc1nccs1 | 0.375
67 | CCOC(=O)C1C(=O)CN(c2ccccc2)C1=O (centres undefined) | 2.06
68 | Cc1nc(Nc2ccc(S(N)(=O)=O)cc2)nc(Nc2ccc(S(N)(=O)=O)cc2)c1Br | -0.56
69 | CC1CCN(c2nc3nonc3nc2Nc2cccc(Br)c2)CC1 | 0.265
70 | O=C(c1ccc(C(F)(F)F)cc1)N1CCC(c2nnc(-c3ccccc3)o2)CC1 | -0.12
71 | CCCCOc1ccc(C(=O)Nc2ccc3nc(SCC(=O)NCC4CCCO4)sc3c2)cc1 (centres undefined) | 0.345
72 | O=C1CC(c2c(Cl)cccc2Cl)c2ccc3ccccc3c2N1 (centres undefined) | 0

Row | Compound | z-score
73 | COc1ccc(C(=O)NNC(=O)C2CCN(c3ccc(C(F)(F)F)cn3)CC2)cc1 | 3.11
74 | COc1ccc(/C=C/C(=O)N2CCN(C(c3ccccc3)c3ccccc3)CC2)cc1OC | 4.64
75 | CC1CCC(C(C)C)C(OCC(O)CN2CCN(c3ccccc3)CC2)C1 (centres undefined) | 0.045
76 | O=C(OCCN1C(=O)c2ccccc2C1=O)c1ccc(Cl)cc1 | 0.395
77 | CS(=O)(=O)c1nc2ccccc2[nH]1 | 0.005
78 | CC(C)C(=O)N=c1scc(-c2ccccc2)n1-c1ccccc1Cl | 0.04
79 | O=C(CSc1nc2ccc(Br)cc2c(=O)n1-c1ccccc1)NCc1ccco1 | 0.585
80 | OC(CSCc1ccc(Cl)cc1)(c1ccccc1)c1ccccc1 | -0.53
81 | CN(C(=O)Cn1nc(Cc2ccncc2)c2ccccc2c1=O)c1ccccc1 | 5.11
82 | Cc1ccc2c(c1)c1c3n2CCN(S(C)(=O)=O)C3CCC1 (centres undefined) | 0.19
83 | CCN1C[C@]2(OC(=O)c3ccccc3NC(C)=O)CC[C@H](OC)[C@@]34C2C[C@@H]([C@@H]13)[C@@]1(O)C[C@H](OC)[C@H]2CC4[C@]1(O)[C@H]2OC (some centres undefined) | 7.48
84 | C=CCn1c(=S)sc2c(=O)[nH]c(C)nc21 | -5.7 (active)
85 | O=C(OC1CCCCC1=O)c1ccc(O)cc1 (centres undefined) | -0.295
86 | O=C1CSC(c2ccccc2)C(=O)N1c1ccc(Br)cc1 (centres undefined) | 0.345
87 | CCOC(=O)c1cc2cccc(NC(=O)c3cccc(C(F)(F)F)c3)c2[nH]1 | -0.595
88 | Cc1ccc2cc3cc(C(=O)NCc4ccc(F)cc4)oc3nc2c1 | 50.4
89 | CCCCc1ccc2nc(N)sc2c1 | -0.715
90 | CCOC(=O)C1=CN(Cc2ccc(OC)cc2)C=C(C(=O)OCC)C1c1cc(Br)c(OCC)c(OC)c1 | 22.1
91 | CC(C)NC(=O)CN1CCN(S(=O)(=O)c2cc(Cl)ccc2Cl)CC1 | -0.36
92 | Nc1ccc(C(=O)Nc2nc3ccc(NC(=O)c4ccccc4)cc3s2)cc1 | 13.6
93 | CC(Oc1ccc(OC(C)C(=O)/C=C/N(C)C)cc1)C(=O)/C=C/N(C)C (centres undefined) | -1.18
94 | Cc1ccc(N2CCN(c3ccccc3)CC2)nn1 | -0.315

— PubChem BioAssay AID492967 (ICCB-Longwood Screening Facility, Harvard Medical School, 2010)
